CD11b adhes inh – CD11b/CD18-fibrinogen binding inhibition | P05107+P11215 | K562 CD11b/CD18 adhesion to fibrinogen, ATPlite luminescence; Mn2+ added to activate the integrin | inhibition, % at 10 µM | actives 0.54% (n = 93,000);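 active = primary inhibition of 50% or more at 10 µM, then 40% or more on retest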
Ecoli WT expand – E. coli BW25113 growth inhibition, expanded screen. AID 710. actives 0.15% (n = 98,000). OD600 absorbance. growth inhibition, % at 100 µM;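 active = growth inhibition above about 50% at one test dose, limit read from the data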;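 also: growth measured after 20 h incubation at 37 °C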
Cav32 inh – human Cav3.2 channel inhibition, primary screen. O95180. Cav3.2-expressing cells, Fluo-4 calcium fluorescence FDSS; stronger effect = lower value. B-score at 10 µM. actives 4% (n = 100,000). AID 449739;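 active = single-dose well whose peak fluorescence ratio is a statistical outlier from its plate by either plate-standardised score or position-corrected B-score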
CD11b adhes enh – enhancers of human CD11b/CD18 binding to fibrinogen | activation, % at 10 µM | K562 CD11b/CD18 adhesion to fibrinogen, ATPlite luminescence | AID 1499 | actives 0.07% (n = 93,000);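 active = 10 µM primary screen giving 50% or more activity, confirmed by 40% or more on retest at that dose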
* marks the source's active call; other numbers are inactive results; . = not tested or not shown. Shown is part of a subset that was picked to be rich in hits.

SMILES | CD11b adhes inh | Ecoli WT expand | Cav32 inh | CD11b adhes enh
COC(=O)c1ccc(NC(=O)CC2C(=O)N(c3ccc(C)cc3)C(=O)N2CC(C)C)cc1 (centres undefined) | 5.0 | -2.0 | -2.23 | -3.6
CN(C1CCCCC1)S(=O)(=O)c1ccc(S(=O)(=O)N2CCN(C(=O)c3ccccc3F)CC2)cc1 | -4.0 | -1.0 | 0.00762 | -1.2
Cc1cc(Cl)c(S(=O)(=O)N2CCN(c3ccc(F)cc3)CC2)cc1OCC(N)=O | 3.3 | -9.0 | -0.0589 | -1.3
COc1ccc(C2CC(=O)c3ccccc3O2)cc1 (centres undefined) | . | . | -0.152 | .
Cc1ccc(CSCCNC(=O)CCSc2ccccc2)cc1 | . | -4.0 | -1.36 | .
Cc1occc1-c1nnc(SCC(N)=O)n1Cc1ccccc1 | -8.3 | -6.0 | 0.334 | -1.6
Cc1ccc(OCC(=O)NC2CCS(=O)(=O)C2)cc1 (centres undefined) | -49.5 | -2.0 | -4.69* | 2.4
CCc1sc(N(C(=O)Cc2ccccc2)c2ccccc2)nc1-c1ccccc1 | 0.7 | -15.0 | 0.00671 | -0.2
c1csc(C(c2nnnn2C2CCCCC2)N2CCN(c3nc4ccccc4s3)CC2)c1 (centres undefined) | . | . | -3.8* | .
C[C@@H](NCCc1ccc(O)cc1)[C@@H](O)c1ccc(O)cc1 | . | . | 0.228 | .
c1ccc(OCCSc2nc3ccccc3[nH]2)cc1 | . | . | -3.63* | .
CC1=C(C(=O)Nc2ccccc2)C(c2ccc(O)cc2)N2C(=O)CSC2=N1 (centres undefined) | -6.0 | -7.0 | -2.43 | -3.8
CCOC(=O)N1CCN(C(=O)CSc2nnc(COc3ccc(Cl)cc3)o2)CC1 | 8.6 | 6.0 | -3.25* | -3.0
Clc1cc(Sc2ccc(Br)cc2)nnc1-c1ccccc1 | . | -16.0 | -5.29* | .
CC(=O)c1ccc(N2CCN(C(=O)COc3ccccc3F)CC2)c(F)c1 | . | . | 0.0169 | .
CCn1c(CNC(=O)c2ccco2)nnc1SCC(=O)Nc1cc(C(F)(F)F)ccc1Cl | 0.9 | 3.0 | -4.48* | 6.7
COCCn1c(=NC(=O)CSC(C)=O)sc2cc(OC)ccc21 | -39.9 | 0.0 | -5.94* | 4.8
CC1CC(C)CN(S(=O)(=O)c2ccc(C(=O)Nc3nnc(-c4cccs4)o3)cc2)C1 (centres undefined) | 7.5 | 4.0 | . | -2.2
COc1ccc([N+](=O)[O-])cc1C1NN=C(c2ccccc2O)S1 (centres undefined) | . | 25.0 | -3.68* | .
Cc1nc(-c2ccc(Cl)cc2)sc1C1(C)CC(c2cccc([N+](=O)[O-])c2)=NO1 (centres undefined) | . | . | -0.557 | .
CN(C(=O)c1ccc2c(c1)C(=O)N(CCC1=CCCCC1)C2=O)C1CCCCC1 | 13.6 | -5.0 | -6.13* | 2.2
Cc1ccc(C(=O)NNC(=S)NC(=O)COc2ccccc2)cc1 | 19.9 | 51.0* | -5.19* | -1.8
C=CCn1c(SCC(=O)c2[nH]c(C)c(C(=O)OC)c2C)nc2scc(-c3ccc(OC)c(OC)c3)c2c1=O | -5.5 | . | . | 60.5
Cc1ccc(-n2ncc(C(=O)NCc3ccc4c(c3)OCO4)c2NC(=O)c2ccco2)cc1C | -16.8 | -4.0 | -6.21* | -10.6
COC(=O)C1=C(C)N(CCCC(=O)O)C(=O)NC1c1ccccc1OS(=O)(=O)c1ccc([N+](=O)[O-])cc1 (centres undefined) | . | . | 1.12 | .
SMILES | CD11b adhes inh | Ecoli WT expand | Cav32 inh | CD11b adhes enh
CCOC(=O)Cc1nnc2c(Nc3ccccc3F)nc3nonc3n12 | 99.4* | 8.0 | 0.0235 | -11.1
CCCCC(CC)C(=O)NCCCN1CCN(CCCNC(=O)C(CC)CCCC)CC1 (centres undefined) | -2.2 | 4.0 | -7.29* | 3.0
O=C(c1ccco1)N(CCC(c1ccccc1)c1ccco1)Cc1ccco1 (centres undefined) | 4.7 | 3.0 | -11.9* | -3.2
C[N+]1([O-])[C@@H]2Cc3cc4c(cc3[C@@H]1Cc1cc3c(cc12)OCO3)OCO4 (some centres undefined) | . | . | 0.802 | .
O=C(CCCOc1ccccc1)N1CCN(c2ccc(F)cc2)CC1 | -6.8 | 0.0 | -7.78* | 1.9
C=CCCCCCCCC(=O)OC | . | . | 0.41 | .
CN(Cc1ccccc1)c1oc(COc2ccccc2F)nc1C#N | 9.9 | -7.0 | -4.53* | -3.7
Cc1ccc(C(=O)Nn2c(N)c(S(=O)(=O)c3ccc(C)cc3)c3nc4ccccc4nc32)cc1 | 7.1 | -9.0 | -5.46* | -7.7
CCCCc1ccc(S(=O)(=O)NCCc2ccncc2)cc1 | 64.8* | 12.0 | -3.64* | -8.3
Cc1ccc(-c2nn(C)c(=O)c3ccccc23)cc1CNC(=O)Cn1nc(-c2ccccc2)c2ccccc2c1=O | -13.3 | -5.0 | . | 132.9*
COC(=O)c1ccc(C(c2c(N)n(CC(C)C)c(=O)[nH]c2=O)N2CCN(c3ccccc3)CC2)cc1 (centres undefined) | 13.4 | -6.0 | -5.94* | -0.6
c1csc(C(c2nnnn2C2CCCC2)N2CCCC3(CCCCC3)C2)c1 (centres undefined) | 54.3 | -7.0 | -5.67* | 0.4
COc1cc(C(=O)Nc2ccc(S(=O)(=O)N3CCc4ccccc43)cc2)cc(OC)c1OC | 4.7 | -17.0 | -5.29* | -4.5
N#Cc1nc(COc2cccc(Cl)c2)oc1N1CCN(c2ccccc2)CC1 | -7.6 | -17.0 | -2.42 | 1.0
